According to the supplement of paper PMC12669032:

tested on: Escherichia coli IAI1; assay: growth AUC relative to DMSO control (median of replicates) (fraction); higher = more growth (less inhibition), active = hit call of the paper; settings: 20 µM; 24 h;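 active = AUC reduced over 20% with Padj below 0.05 in at least 2 of 3 replicates; inactive = otherwise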
How it was run: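 In round-bottom 96-well plates sealed with pierced gas-permeable seals, gut bacterial monocultures in mGAM were grown anaerobically at 37 °C from OD600 0.05 with 20 µM compound (1% DMSO). OD600 readings were taken hourly for 24 h, and the minimum OD was set to 0. Area under the growth curve was then normalised to the plate median of solvent-only wells, or to row and column medians on the industrial chemical plate. The value given is the median of three biological replicates grown on separate days.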

Growth AUC, inactive:
N#Cc1cc(Cl)c(O)c(Cl)c1 0.9, CCc1cccc(C)c1N(C(=O)C(=O)O)C(C)COC (stereo unspecified) 0.987, CCC([O-])=C1C(=O)CC(C(=O)[O-])CC1=O.[Ca+2] (stereo unspecified) 0.972, COC1CCC2(CC1)NC(=O)C(c1cc(C)ccc1C)C2O (stereo unspecified) 1.03, O.O=C(Nc1ccc(Cl)c(Cl)c1)Nc1cc(Cl)ccc1Oc1ccc(Cl)cc1S(=O)(=O)[O-].[Na+] 1.03, NC(=O)c1nn(-c2c(Cl)cc(C(F)(F)F)cc2Cl)c(N)c1S(=O)C(F)(F)F (stereo unspecified) 0.983, Cc1nn(C)c(F)c1C(=O)Nc1ccccc1C(C)CC(C)C (stereo unspecified) 1.01, CCOC(=O)c1nc(C(Cl)(Cl)Cl)n(-c2ccc(Cl)cc2Cl)n1 1.01, CCCCOCN(C(=O)CS(=O)(=O)[O-])c1c(CC)cccc1CC.[Na+] 0.991, CCc1cccc(CC)c1N(COC)C(=O)CS(=O)(=O)[O-].[Na+] 0.987, CCN(CC)C(=O)c1cccc(C)c1 1.01, COC(=O)c1c(Cl)ccc(Cl)c1OC 1.03, CCN(CC)c1nc(C)cc(=O)[nH]1 0.998, CC(C)CNC(=O)N1CCNC1=O 1.02, COC(=O)c1ccccc1S(=O)(=O)NC(=O)n1nc(OCC(C)O)n(C)c1=O (stereo unspecified) 0.991, CCCNCCOc1c(Cl)cc(Cl)cc1Cl 0.953
